Laboratory results reported in PubChem BioAssay (EPA / NIEHS).
Records with an inconclusive call do not appear. Active and inactive are the calls of the source. The calls were made as follows, unless noted: active = hit-call score of the fitted dose curve at least 0.9, where 1 is the maximum; inconclusive = response in the unintended direction; inactive = score below 0.9.

How the values were obtained:
[1] = CCTE_Deisenroth_5AR_NBTE_donor: CCTE's 5alpha-reductase NanoBRET Target Engagement Assay […], Deisenroth Lab (AID 2284319; active = hit-call score of the fitted dose curve at least 0.9, where 1 is the maximum; inactive = score below 0.9); conditions: actives raise or lower the signal
Procedure, shortened: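 HEK293T cells were reverse transfected with an SRD5A2-NanoLuc vector for 20 h, exposed to test chemical (8 points, 10 nM - 29.9 uM) for 3 h, then testosterone tracer for 2 h more. Donor luminescence (460 nm) was read; bidirectional fit versus DMSO.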

[2] = CCTE_Deisenroth_5AR_NBTE_acceptor: CCTE's 5alpha-reductase NanoBRET Target Engagement Assay - Autofluorescence Screen, Deisenroth Lab (AID 2284321; active = hit-call score of the fitted dose curve at least 0.9, where 1 is the maximum; inactive = score below 0.9;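 also: compound fluorescence in the acceptor channel under 460 nm excitation flags autofluorescence artifacts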); conditions: actives raise or lower the signal
Procedure, shortened: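 Chemicals diluted to a nominal 100 uM in DMSO were scanned at 460 nm excitation. Samples were read in three independent runs (n=3). Gain or loss of acceptor signal was fitted relative to DMSO.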

[3] = TAMU_PeakParms_SingleDonor1434_Asystole: Texas A&M University (TAMU) 1.5-hr Human Induced Pluripotent Stem Cell (iPSC)-derived Cardiomyocytes Calcium (Ca+2) Flux Assay for Cardiotoxicity: Asystole (quiescence of beating) (AID 2284328)
Procedure, shortened: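 Human iPSC-derived cardiomyocytes (donor 1434) were exposed to 0.2, 1, 10 and 100 uM compound in 0.5% DMSO for 90 min at 37C. Ca2+-dye fluorescence gave average peak frequency; POD is EC95, a 95% beat-rate drop versus DMSO.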

[4] = test system: Brachyury (BRA) Protein Expression, Deisenroth Lab, TBXT (gene 6862); experiment: CCTE_Deisenroth_DEVTOX-GLR_legacy_Bra: (Legacy) CCTE's DevTox GLR-Endo Assay Evaluation of Brachyury (BRA) Protein Expression, Deisenroth Lab (AID 2284329; active = hit-call score of the fitted dose curve at least 0.9, where 1 is the maximum; inactive = score below 0.9)
Procedure, shortened: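 RUES2-GLR human pluripotent cells differentiated 48 h with two 24-h-interval chemical exposures (1 nM - 200 uM, 10 points); fixed, nuclear-stained, imaged. Bra+ cell percentage (intensity 5x BMAD above pluripotent control median) fitted relative to 0.2% DMSO.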

[5] = CCTE_Deisenroth_DEVTOX-GLR_legacy_CellCount: (Legacy) Viability Assessment in CCTE's DevTox GLR-Endo Assay, Deisenroth Lab (AID 2284331; active = hit-call score of the fitted dose curve at least 0.9, where 1 is the maximum; inactive = score below 0.9); conditions: actives raise or lower the signal
Procedure, shortened: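 RUES2-GLR human pluripotent cells were seeded 24 h, then differentiated 48 h with two compound doses at 24 h intervals (10-point, 1 nM - 200 uM). Fixed nuclei were imaged and counted; bidirectional fitting versus 0.2% DMSO.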

[6] = test system: IYD (gene 389434); experiment: CCTE_GLTED_hIYD: CCTE's human Iodotyrosine Deiodinase (xIYD) Inhibition Assay, Great Lakes Toxicology and Ecology Division (GLTED) Lab (AID 2284317);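 also: cell-free human IYD enzyme made in baculovirus insect cells; iodide freed from monoiodotyrosine measured by cerium arsenite color change at 420 nm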
Procedure, shortened: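 hIYD: baculovirus-expressed human IYD deiodinated monoiodotyrosine for 3 h with test chemical; free iodide was measured by Sandell-Kolthoff absorbance at 420 nm and normalized to MNT and DMSO/NaOH controls.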

[7] = IUF_NPC4_neurite_area_120hr: Leibniz Research Institute for Environmental Medicine (IUF) 120-hour Neuronal Morphology Assay for Neurite Area (NPC4) (AID 2284305)
Procedure, shortened: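 Human fetal cortex-derived neural progenitor spheres (0.3 mm, GW 16-19) plated on poly-D-lysine/laminin in N2 differentiation medium and exposed from day 0 for 120 h across 7 concentrations plus solvent control. Neurite area is mean pixel area per TUBB3-positive neuron via skeletonization, analysed relative to DMSO.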

[8] = IUF_NPC2-5_cytotoxicity_72hr: Cytotoxicity Assessment at 72 hours in the Leibniz Research Institute for Environmental Medicine (IUF) Neural Progenitor Cell Migration and Differentiation Assay for Cytotoxicity (NPC2-5) (AID 2284306);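 also: LDH release into supernatant measured by resorufin fluorescence marking membrane damage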
Procedure, shortened: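 Human fetal (GW 16-19) neural progenitor spheres, 0.3 mm, plated on poly-D-lysine/laminin in N2 differentiation medium and exposed from day 0 to 7 concentrations plus solvent control (DMSO ≤0.1%). LDH-dependent resazurin-to-resorufin fluorescence in supernatant at 72 h.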

[9] = IUF_NPC2-5_cytotoxicity_120hr: Cytotoxicity Assessment at 120 hours in the Leibniz Research Institute for Environmental Medicine (IUF) Neural Progenitor Cell Migration and Differentiation Assay (NPC2-5) (AID 2284307)
Procedure, shortened: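 Fluorescence (RFU) from LDH-driven resazurin reduction in medium supernatants measured loss of membrane integrity after 120 h of compound exposure of differentiating primary human neural progenitor spheres on an extracellular matrix.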

[10] = IUF_NPC2-5_cell_number_120hr: Cell Number Assessment at 120 hours in the Leibniz Research Institute for Environmental Medicine (IUF) Neural Progenitor Cell Migration and Differentiation Assay (NPC2-5) (AID 2284308; active = hit-call score of the fitted dose curve at least 0.9, where 1 is the maximum; inactive = score below 0.9;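 also: count of Hoechst-stained nuclei in migration zone around plated human neural progenitor spheres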)
Procedure, shortened: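 Cell number is taken as all Hoechst-positive nuclei detected in the area into which cells migrate out of the sphere, scored at 120 h and referenced to DMSO solvent control, which was kept at no more than 0.1%.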

[11] = VALA_TUBHUV_Agonist_CellCount: Viability Assessment in the VALA Sciences human Umbilical Vein Endothelial Tubule Formation (TUBHUV) Agonism Assay (AID 2284309)
Procedure, shortened: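 HUVEC co-cultured 1:3 with HDF for 3 days in 10 ng/ml VEGF, then compounds added in VEGF medium for a further 3 days (72 h). Nuclear-stain/CD31 imaging cell count. Positive-direction fit versus 0.1% DMSO vehicle.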

[12] = VALA_TUBIPS_Agonist_TubuleLength: VALA Sciences human iPS-derived Endothelial Tubule Formation (TUBIPS) Agonism Assay (AID 2284311)
Procedure, shortened: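 Human iPS-derived endothelial cells were exposed to compound for 72 h. Tubule formation was imaged by high-content fluorescence and scored as gain of signal relative to DMSO vehicle (agonist mode).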

[13] = IUF_NPC2-5_viability_120hr: Viability Assessment at 120 hours in the Leibniz Research Institute for Environmental Medicine (IUF) Neural Progenitor Cell Migration and Differentiation Assay (NPC2-5) (AID 2284312; active = hit-call score of the fitted dose curve at least 0.9, where 1 is the maximum; inactive = score below 0.9)
Procedure, shortened: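 Human fetal (GW 16-19) neural progenitor spheres of 0.3 mm were plated on poly-D-lysine/laminin in N2 differentiation medium and exposed from day 0 for 120 h, with half-medium refresh at day 3. Viability was read as alamar blue resazurin-to-resorufin fluorescence against DMSO.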

[14] = VALA_TUBIPS_Antagonist_TubuleLength: VALA Sciences human iPS-derived Endothelial Tubule Formation (TUBIPS) Antagonist Assay (AID 2284313)
Procedure, shortened: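 Cells grown 3 days with 10 ng/ml VEGF, then exposed to compounds in VEGF medium for another 3 days. After fixation, nuclear stain and CD31 immunofluorescence imaging gave mean total tubule length against 0.1% DMSO; suramin (100 uM) inhibition control.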

[15] = VALA_MIGHUV2_CellCount: Viability Assessment in the VALA Sciences human Umbilical Vein Endothelial Cell Migration (MIGHUV) Assay, Area of Scratch Wound after Recovery (AID 2284314)
Procedure, shortened: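 Scratch-wounded HUVEC monolayers received test chemical within 30 min, 6-point concentration response in triplicate, 0.1 % DMSO vehicle. After 24 h wound recovery, fixed cells were Hoechst-stained and nuclei imaged; loss of signal versus DMSO indicates reduced viability.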

[16] = VALA_MIGHUV2_WoundArea: VALA Sciences human Umbilical Vein Endothelial Cell Migration (MIGHUV) Assay, Area of Scratch Wound after Recovery (AID 2284316)
Procedure, shortened: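 HUVEC seeded at 9000 cells/well, scratched after 24 h; test chemical added within 30 min, 6-point concentration response in triplicate (0.1% DMSO vehicle). After 24 h wound recovery, cells fixed and Hoechst-stained nuclei in wound area imaged; Cytochalasin D reference control.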

[17] = VALA_MIGHUV1_ScratchOnly_CellCount: Viability Assessment in the VALA Sciences human Umbilical Vein Endothelial Cell Migration (MIGHUV) Assay, Scratch Wound Inhibited Recovery (AID 2284327)
Procedure, shortened: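 HUVEC scratched after 24 h culture, chemical added within 30 min at 6 concentrations in triplicate (0.1% DMSO vehicle). After 24 h recovery, fixed cells were counted by Hoechst nuclear imaging in the wound area.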

[18] = VALA_TUBHUV_Antagonist_CellCount: Viability Assessment in the VALA Sciences human Umbilical Vein Endothelial Tubule Formation (TUBHUV) Antagonism Assay (AID 2284310)
Procedure, shortened: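 HUVEC co-cultured with HDF (1:3) 3 days in 10 ng/ml VEGF, then 3 days with compounds in VEGF medium. Fixed, nuclear stain and CD31 immunofluorescence, imaged; cell counts fitted versus 0.1% DMSO, loss of signal read as lower viability.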

[19] = CCTE_Mundy_HCI_iCellGluta_NOG_NeuriteLength: CCTE's Neurite Outgrowth Assay in iCellGluta cells for Neurite Length, Mundy Lab (AID 2284318)
Procedure, shortened: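 Automated high-content imaging of betaIII-tubulin (Alexa Fluor-488) and Hoechst-stained cells gave neurite length, normalized to the DMSO baseline.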

[20] = VALA_TUBHUV_Antagonist_TubuleLength: VALA Sciences human Umbilical Vein Endothelial Tubule Formation (TUBHUV) Antagonism Assay (AID 2284325)
Procedure, shortened: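 HUVEC–HDF co-culture (1:3) pre-grown 3 days with 10 ng/ml VEGF, then 3 days with compound plus VEGF. Fixed, nuclear and CD31 stained; total tubule length by imaging versus 0.1% DMSO; suramin 100 uM positive control.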

Measured: AC50

C1CCC(SSC2CCCCC2)CC1
inactive: [1] | [2]

O=c1[nH]cc(F)c(=O)[nH]1
active: [4] 16.5 µM | [5] 5.95 µM
inactive: [3]

COc1cc(S(=O)(=O)O)c(C)cc1N=Nc1c(O)ccc2cc(S(=O)(=O)O)ccc12
inactive: [2]
active: [6] 154 µM | [1] 24.8 µM

OC[C@@H](O)[C@@H](O)[C@H](O)[C@H](O)CO
not listed: [3] | [4] | [5] | [6] | [17] | [18] | [19] | [20]
inactive: all other assays above

Oc1ccc2ccccc2c1N=Nc1ccccc1
inactive: [11] | [15] | [16] | [1] | [2] | [17]

Cc1cc(NC(=O)C(=O)O)cc(C)c1Oc1ccc(O)c2c1CCC2
inactive: [14]
active: [11] 91.7 µM | [18] 81.2 µM

O=C(O)CCCCC(=O)O
inactive: [3]

CCCCOC(=O)CCCCCCCCC(=O)OCCCC
inactive: [1] | [2]

C[Si]1(C)O[Si](C)(C)O[Si](C)(C)O[Si](C)(C)O1
inactive: [7] | [8] | [9] | [10] | [13] | [19]

COC(=O)c1ccc(O)cc1
inactive: [11] | [18] | [14] | [20] | [3]

CCCc1cc(=O)[nH]c(=S)[nH]1
inactive: [11] | [14] | [20] | [3] | [4] | [5]

COc1cc(-c2nc(NC(=O)c3cc4cc(C)cc(C)c4n3CC(=O)O)sc2CCC2CCCCC2)c(OC)cc1Cl
inactive: [1] | [2]

CC(=O)Oc1ccccc1C(=O)O
inactive: [8] | [9] | [10] | [13] | [19] | [3] | [5]

CC1=C(/C=C/C(C)=C/C=C/C(C)=C/CO)C(C)(C)CCC1
active: [4] 67.5 µM | [5] 34.6 µM

CCOc1ccc2c(c1)C(C)=CC(C)(C)N2
inactive: [3]

CC=Cc1ccc(O)c(OC)c1
inactive: [1] | [2]

COc1ccc(C)cc1N
inactive: [1] | [2]

CCCCC(CC)COC(=O)CC(C(=O)OCC(CC)CCCC)S(=O)(=O)O (centres undefined)
active: [11] 7.22 µM | [15] 50 µM | [6] 41.5 µM | [1] 62.2 µM | [20] 73 µM | [17] 78.2 µM
inactive: [12] | [14] | [16]

COc1ccc2c(c1)c(CC(=O)O)c(C)n2C(=O)c1ccc(Cl)cc1
active: [4] 5.9 µM | [5] 10.2 µM

COc1cccc2c1C(=O)c1c(O)c3c(c(O)c1C2=O)C[C@@](O)(C(=O)CO)C[C@@H]3O[C@H]1C[C@H](N)[C@H](O)[C@H](C)O1
active: [4] 7.41 µM | [5] 0.00843 µM

O=c1c(O)c(-c2ccc(O)c(O)c2)oc2cc(O)cc(O)c12
active: [1] 26.7 µM | [2] 23.3 µM
inactive: [11] | [14]

CCCCCCCCCCC
inactive: [1] | [2]
